# Screens: PubChem BioAssay, National Center for Advancing Translational Sciences (NCATS)
# Compounds with a hit are over-represented: about 3.3% of the library has one in this group of screens.
# Sm TGR inh: blocks Schistosoma mansoni thioredoxin glutathione reductase | Q962Y6 | purified TGR, DTNB reduction, TNB absorbance 405 nm | Potency, µM (doses to about 114 µM), inactives show at the highest dose activity change, negative = inhibition, actives largely listed as inhibitors | hit rate 3% among 360,000; also: % is scaled to controls: 0 for no effect and ±100 for the full control effect; nearly all actives have a fitted effect of over 60% in size
#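 First, TGR (20 nM dispensed) and NADPH were mixed with compound. Second, a 15 min room-temperature incubation followed. Third, further NADPH and then DTNB were added to start the reaction. Finally, TNB absorbance was monitored kinetically.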
# LmPK inh: blocks Leishmania mexicana pyruvate kinase activity | Q27686 | purified LmPK, Kinase-Glo ATP luminescence, 1 h | Potency, µM (doses to about 57.5 µM), for inactives: top-dose activity change, negative = inhibition, hits mostly inhibitors | hit rate 0.37% among 290,000; also: % is scaled to controls: 0 for no effect and ±100 for the full control effect
# Target sequence (Q27686 whole entry, looked up): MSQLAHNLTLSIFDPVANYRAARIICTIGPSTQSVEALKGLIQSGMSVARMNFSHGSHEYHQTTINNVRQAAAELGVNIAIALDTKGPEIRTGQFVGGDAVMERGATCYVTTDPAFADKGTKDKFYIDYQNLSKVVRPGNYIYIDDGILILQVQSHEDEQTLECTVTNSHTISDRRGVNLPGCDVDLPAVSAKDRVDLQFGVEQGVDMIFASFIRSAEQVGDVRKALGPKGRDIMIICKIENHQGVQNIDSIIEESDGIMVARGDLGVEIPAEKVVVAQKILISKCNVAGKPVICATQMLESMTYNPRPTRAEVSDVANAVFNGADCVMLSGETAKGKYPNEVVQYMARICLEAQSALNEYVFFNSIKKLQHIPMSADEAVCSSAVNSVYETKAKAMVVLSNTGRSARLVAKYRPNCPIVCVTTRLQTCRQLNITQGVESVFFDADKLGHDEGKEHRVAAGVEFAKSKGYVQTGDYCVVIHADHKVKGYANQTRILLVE
#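 Kinase-Glo luminescence read after 1 h RT reaction of 0.1 nM LmPK with 0.5 mM PEP and 0.1 mM ADP. Activity scaled between uninhibited and enzyme-free controls.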
# RE007 growth inh: less growth of the S. pombe RE007 Vpr strain | S. pombe RE007 Vpr strain, BacTiter-Glo ATP luminescence, 24 h | Potency, µM (doses to about 92.2 µM), without a hit: at the highest dose activity change, negative = less growth, hits mostly inhibitors | hit rate 0.21% among 360,000 | AID 651644; active = well fitted falling curve with a large enough effect; inconclusive = small, poorly fitted or top-dose-only effect; inactive = no such curve, though single readings can be large or run the other way; also: % is scaled to controls: 0 for no effect and ±100 for the full control effect; nearly all actives have a fitted effect of over 50% in size
#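 Fission yeast RE007 carrying one integrated HIV-1 vpr copy, seeded at OD 0.01 in PMG+AL medium with 23 nL pinned compound. Grown 24 h at 30 degrees; viability read by BacTiter-Glo luminescence after 5 min.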
# Tb PYK inh: inhibitors of Trypanosoma brucei pyruvate kinase; Q57TT1; TbPYK enzyme, Kinase-Glo Plus ATP luminescence, 45 min; Potency, µM (titrated, usually from 76.8 µM), for the others: at the top dose activity, negative = inhibition, actives largely listed as inhibitors; hit rate 0.12% among 410,000; also: % is scaled to controls: 0 for no effect and ±100 for the full control effect; nearly all actives have a fitted effect of over 50% in size
#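 ADP (130 uM final) triggers the TbPYK reaction after compound addition; incubation is 45 min at room temperature. Kinase-Glo Plus is then added and luminescence imaged. Normalized data are fitted to concentration-effect curves.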
# SARS PLP yeast: blocks SARS-CoV papain-like protease in a yeast assay; Potency, µM (titrated, usually from 32.9 µM), for the others: top-dose activity, positive = growth rescue, actives largely listed as activators; S. cerevisiae expressing SARS-CoV PLpro, growth rescue; hit rate 0.19% among 330,000; calls by dose curve; also: 0% is about no effect; nearly all actives have a fitted effect of over 55% in size
# NS1 inh: influenza NS1 inhibition; Potency, µM (top dose mostly 46.1 µM), without a hit: at the top dose activity, positive = more growth; hit rate 0.4% among 270,000; AID 2326; calls by dose curve; also: actives are rising curves; nearly all actives have a fitted effect of over 50% in size
#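 Recovery from NS1-induced slow growth read by OD600 in budding yeast switched to galactose assay medium (pH 6.0, -URA) at 1:100 dilution. Compound 23 nl per well; the matching strain lacking NS1 serves as control.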
# Numbers without * were called inactive; ? = inconclusive; . = not tested or not shown; [ ] = dose if it differs, or a comment. Unless noted, calls follow the shape of the dose curve; as a rule, active = well fitted curve in the direction sought with a large enough effect; inconclusive = small, poorly fitted or top-dose-only effect, or another doubt; inactive = no such curve, though single readings can be large; an effect the other way counts as inactive or inconclusive. Potency is read from the fitted curve at half-maximal effect.
SMILES,Sm TGR inh,LmPK inh,RE007 growth inh,Tb PYK inh,SARS PLP yeast,NS1 inh
CC(=O)N1CCN(c2csc3ccc(F)cc3c2=O)CC1,89µM*,.,.,-15%,.,.
CCOC(=O)C1=C(N)OC(CCl)=C(C#N)C1c1ccsc1 (stereo not drawn),13µM*,3%,4%,-3%,27%,-19%
CCOC(=O)CSc1nc2cc3c(cc2c(=O)n1CCCC(=O)NCCc1ccc(OC)c(OC)c1)OCO3,5%,.,.,8%,.,.
CCCC1=Nc2cc(C(=O)NC3CCCCC3)ccc2Sc2ccc(C)cc21,1%,.,.,6%,.,.
CCCOc1cccc(C(=O)N(Cc2ccc(C)o2)C2CCS(=O)(=O)C2)c1 (stereo not drawn),2%,.,.,-2%,.,.
O=C(N/N=C/c1cc(Br)c(Br)o1)C(O)c1ccccc1 (stereo not drawn),40µM*,-1%,-8%,-1%,13%,-7%
COc1ccc(C2=C(C)C(N3CCC(C(=O)NCc4ccco4)CC3)=NS2(=O)=O)cc1,-27%,.,.,-10%,.,.
COc1ccccc1N1CCN(C2CC(=O)N(c3ccc(Cl)cc3)C2=O)CC1 (stereo not drawn),-1%,13%,?,5%,-23%,-6%
C#CCOCCOCCOCCNc1nc(N2CCN(C(=O)[C@H]([C@@H](C)CC)n3cc([C@@H](N)CC(C)C)nn3)CC2)nc(N2CCN(C(=O)[C@H]([C@@H](C)CC)n3cc([C@@H](N)CC(C)C)nn3)CC2)n1,28µM*,3%,13%,-2%,-1%,-2%
COCC(=O)N1CCc2nc(-c3ccc(OC)cc3C)c3c(c2C1)CO[C@@H](c1ccccc1)C3,.,-3%[11.5 µM],.,.,.,.
COC(=O)c1ccccc1S(=O)(=O)N1CCc2nc(-c3ccc(OC)cc3C)c3c(c2C1)CO[C@@H](c1ccccc1)C3,.,-2%[11.5 µM],.,.,.,.
CCOC(=O)c1c(-c2ccc(C)o2)csc1NC(=O)CSc1nnnn1-c1ccccc1,5.6µM*,-8%,10%,?,-4%,?
Cc1nn(-c2cc(C(F)(F)F)ccc2Cl)c2nc(C(Cl)(Cl)Cl)[nH]c(=O)c12,20µM*,0%,16%,2%,-1%,-23%
COc1ccc(-n2c(-c3ccc(C(C)(C)C)cc3)n[nH]c2=S)c(OC)c1,.,.,-25%,?,.,.
O=C(C1=C[C@@H](C2CC2)C[C@@H](OCCCCO)O1)N1CCOCC1,56µM*,0%,2%,2%,-1%,4%
COC(=O)CCCC1=CC2=C(c3ccccc3)C(=O)C(C)(OC(=O)C3CCCC3)C(=O)C2=CN1Cc1ccc(OC)cc1 (stereo not drawn),22µM*,-7%[11.5 µM],-5%,-4%,2%,20%
COc1ccc2c(c1)CC1(CN2C)C(=O)NC(=O)N(c2ccc(C)cc2)C1=O (stereo not drawn),50µM*,-3%,-3%,-17%,1%,3%
NC(=O)c1ccccc1NC(=O)Cn1nc(Cc2cccnc2)c2ccccc2c1=O,-12%,.,.,-5%,.,.
COc1ccc(CCNc2oc(/C=C/c3ccc(OC)c(OC)c3)nc2C#N)cc1,2%,.,.,-3%,.,.
Cc1ccc(Cl)cc1NC(=O)CN1C(=O)C(C)(C)c2cc(S(=O)(=O)N3CCCCC3)ccc21,-10%,.,.,0%,.,.
CC(C)CN1C(=O)/C(=C/c2ccco2)NC1=S,32µM*,-2%,-10%,-20%,-10%,4%
Cc1nc(S(=O)(=O)c2ccc(Cl)cc2)c(N(C)C)o1,10µM*,7%,1%,-4%,6%,20%
Cc1nnc(N2CCN(c3cccc(C(F)(F)F)c3)CC2)c2c1nnn2Cc1ccccc1,13%,.,.,3%,.,.
CCCCC[C@H](O)/C=C/[C@H]1C=CC(=O)[C@@H]1C/C=C\CCCC(=O)O,40µM*,8%,.,.,23%,?
O=C(CN(Cc1ccccc1)C(=O)CCl)c1cccc(Br)c1,8.9µM*,.,17%,-2%,-4%,.
Cc1ccc(Cl)cc1NC(=O)c1oc2c(c1C)-c1[nH]ncc1CC2,0%,.,.,6%,.,.
CCC1Sc2ccc(S(=O)(=O)CCC(=O)NCc3ccco3)cc2NC1=O (stereo not drawn),32µM*,-3%,-7%,-6%,8%,-3%
